Measurements from PubChem BioAssay (NCATS).
Results filed as inconclusive are left out. Active and inactive are the calls of the source. Calls come from the whole dose curve; as a rule, active = well fitted inhibition curve with a large enough effect; inconclusive = small, poorly fitted or top-dose-only effect; inactive = flat fitted curve, though single readings scatter.

Test: qHTS to identify inhibitors of the type 1 interferon - major histocompatibility complex class I in skeletal muscle: primary screen against the NCATS LOPAC collection (AID 1347405);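 note: lytic HiBiT luminescence reporting HLA-B protein level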
Conditions: iHSKM muscle cells, IFN-b-induced MHC-I HiBiT luminescence, 24 h; series mostly up to 45.9 µM; activity change, negative = inhibition: at the top concentration
Text: Assay Submitter (PI): Travis B. Kinder Ph.D. & James Inglese Ph.D.
Assay Development and Screening Technology Laboratory (ADST)
National Center for Advancing Translational Sciences (NCATS), Rockville, MD
National Institute of Health (NIH), Bethesda, Maryland
Idiopathic inflammatory myopathies, collectively referred to as myositis, are a group of rare autoimmune diseases characterized by skeletal muscle inflammation, weakness, and usually accompanied by systemic pathologies of the skin, lungs, or vasculature. Current immunosuppressive therapies and glucocorticoids are often not curative and are accompanied by harsh side effects, especially in children with juvenile myositis. We initiated a drug repurposing and development program to identify more targeted, less toxic therapeutics to treat myositis. Although its cause is not known, muscle from a subset of patients have an abundance of the inflammatory type 1 interferon (IFN) and a down-stream product major histocompatibility complex class I (MHC class I), which are both thought to contribute to damage and weakness. We conducted quantitative high throughput screening on 6,576 compounds (4,679 unique) through a series of cell-based assays to identify those that inhibit the IFN-stimulated expression of MHC class I in muscle precursor cells (myoblasts). The compound identification and evaluation strategy utilized a primary screen with reporter-tagged MHC class I in genome-engineered myoblasts, ATP content counter screen for viability, HLA-ABC immunofluorescence secondary screen, and HLA-B RT-qPCR tertiary screen.
The primary screen utilized CRISPR/Cas9 genome-engineering of immortalized human myoblasts, C25cl48, where a pro-luminescent reporter HiBit was fused to the C-terminus of endogenous MHC class I allele HLA-B*08:01 (HLA-B HiBit myoblasts). HiBit is an 11 amino acid fragment of NanoLuc luminescent reporter (Promega Corporation), and when complexed to the larger LgBit fragment, the reconstituted enzyme produces light in the presence of furimazine substrate (Schwinn et al., 2018). Briefly, HLA-B HiBit myoblasts were plated into 1536-well plates, treated with 4.0 ng/ml human IFN-beta and 1,280 compounds from the Library of Pharmacologically Active Compounds 1280 library (LOPAC1280, Sigma Aldrich) in a 7-point, 1:4.3 titration with a high final concentration of 46 uM. After 24 hrs of treatment, cells were assayed by Nano-Glo HiBiT Lytic Detection System (Promega) and luminescence measured by a ViewLux 1430 Ultra HTS (Perkin Elmer).
Schwinn MK, Machleidt T, Zimmerman K, Eggers CT, Dixon AS, Hurst R, Hall MP, Encell LP, Binkowski BF, Wood K V. 2018. CRISPR-Mediated Tagging of Endogenous Proteins with a Luminescent Peptide. ACS Chem Biol 13:467-474. doi:10.1021/acschembio.7b00549
PROTOCOL TABLE (as described by Inglese et al., 2007)
SEQUENCE No. (e.g., 1, 2, 3, etc.); […] (e.g., Cells, Incubation, Reagent, etc.); VALUE; DESCRIPTION
1a; Cells; 5 uL; Use a Multidrop Combi (Thermo Scientific) to seed 350 cells/well into nine Greiner 1536 well white/solid bottom, high base, TC plates in 5 ul/well of iHSKM growth medium (GM) without dexamethasone into columns 1+2. Add metal lids with gas-exchange holes
1b; Cells; 5 uL; Use a Multidrop Combi (Thermo Scientific) to seed 350 cells/well into nine Greiner 1536 well white/solid bottom, high base, TC plates in 5 ul/well of iHSKM GM without dexamethasone + 4 ng/ml IFN-b into columns 3 - 48. Add metal lids with gas-exchange holes
2; Incubate; 1 hr; Incubate at 37 C, 5% CO2, 95% RH
3; Compounds; 23 nl; Use Pin Tool (Wako) to transfer DMSO control, ruxolitinib IFN-b inhibitor control [High Concentration = 80 uM final, 16-pt, 1:2 in duplicate], and library compounds in DMSO
4; Incubate; 24 hrs; Incubate at 37 C, 5% CO2, 95% RH
5; Dispense; 2.5 ul; Use BioRAPTR FRD (Beckman Coulter) to add HiBit lytic reagent
6; Incubate; 10 min; Incubate in the dark at ambient temperature for lysis
[…]
% is set by controls: 0 for no effect and ±100 for the full control effect; potency is the fitted concentration of half-maximal effect.

| Compound | activity change, negative = inhibition | Potency |
| --- | --- | --- |
| CN1C(C(=O)Nc2ccccn2)=C(O)c2ccccc2S1(=O)=O | -29.3% (inactive) | – |
| Nc1ccn([C@H]2CC[C@@H](CO)O2)c(=O)n1 | -8.83% (inactive) | – |
| CN1CCN2c3ccccc3Cc3ccccc3C2C1 (stereo not given) | -0.921% (inactive) | – |
| COc1ccccc1OCCNCC(O)COc1cccc2[nH]c3ccccc3c12 (stereo not given) | -1.82% (inactive) | – |
| CN(C)CCC=C1c2ccccc2C=Cc2ccccc21 | -3.22% (inactive) | – |
| C[C@](N)(Cc1ccc(O)c(O)c1)C(=O)O | 8.28% (inactive) | – |
| CCOC(=O)C(C)(C)Oc1ccc(Cl)cc1 | 2.68% (inactive) | – |
| COc1ccccc1N1CCN(CC(O)COc2cccc3ccccc23)CC1 (stereo not given) | 2.31% (inactive) | – |
| CN(Cc1cnc2nc(N)nc(N)c2n1)c1ccc(C(=O)N[C@@H](CCC(=O)O)C(=O)O)cc1 | -18.1% (inactive) | – |
| O=C(CCCN1CCC(O)(c2ccc(Cl)cc2)CC1)c1ccc(F)cc1 | -0.391% (inactive) | – |
| NCCS(=O)(=O)O | 2.53% (inactive) | – |
| O=C1N(c2ccccc2)c2ccccc2C1(Cc1ccncc1)Cc1ccncc1 | -2.26% (inactive) | – |
| CC(C(=O)O)c1cccc(C(=O)c2ccccc2)c1 (stereo not given) | -3.8% (inactive) | – |
| CN(C)CCOC(c1ccccc1)c1ccccc1 | 0.937% (inactive) | – |
| CC(CCc1ccc(O)cc1)NCCc1ccc(O)c(O)c1 (stereo not given) | -10.6% (inactive) | – |
| CN1CCN(C2=Nc3cc(Cl)ccc3Nc3ccccc32)CC1 | -16.5% (inactive) | – |
| Cc1cnc(C(=O)NCCc2ccc(S(=O)(=O)NC(=O)NC3CCCCC3)cc2)cn1 | -10.2% (inactive) | – |
| CC12CC3CC(C)(C1)CC(N)(C3)C2 | -18% (inactive) | – |
| CCOC(=O)c1ncn2c1CN(C)C(=O)c1cc(F)ccc1-2 | -7.29% (inactive) | – |
| CC(C)(Oc1ccc(C2CC2(Cl)Cl)cc1)C(=O)O (stereo not given) | -9.48% (inactive) | – |

| Compound | activity change, negative = inhibition | Potency |
| --- | --- | --- |
| COc1nc(C)nc(Cl)c1NC1=NCCN1 | -5.75% (inactive) | – |
| O=C1c2c(O)ccc(O)c2C(=O)c2c(NCCNCCO)ccc(NCCNCCO)c21 | – | 2.24 µM (active) |
| NS(=O)(=O)c1cc2c(cc1Cl)NCNS2(=O)=O | 3.12% (inactive) | – |
| Nc1nnc(-c2cccc(Cl)c2Cl)c(N)n1 | 0.951% (inactive) | – |
| Clc1ccc2c(c1)C(N1CCNCC1)=Nc1ccccc1O2 | -9.74% (inactive) | – |
| N[C@@H](Cc1c[nH]c2ccc(O)cc12)C(=O)O | -2.32% (inactive) | – |
| COc1ccccc1OCC(O)CN1CCN(CC(=O)Nc2c(C)cccc2C)CC1 (stereo not given) | 0.983% (inactive) | – |
| CCc1cccc2c3c([nH]c12)C(CC)(CC(=O)O)OCC3 (stereo not given) | -11.4% (inactive) | – |
| O=c1c(-c2ccc(O)cc2)coc2cc(O)cc(O)c12 | – | 17.8 µM (active) |
| Nc1nc2c(ncn2COC(CO)CO)c(=O)[nH]1 | 1.53% (inactive) | – |
| O=C(c1ccc(OCCN2CCCCC2)cc1)c1c(-c2ccc(O)cc2)sc2cc(O)ccc12 | -7.54% (inactive) | – |
| Clc1ccc2nsnc2c1NC1=NCCN1 | -0.47% (inactive) | – |
| Cc1cc(C(C)(C)C)cc(C)c1CC1=NCCN1 | -24.9% (inactive) | – |
| Cc1cc(C(C)(C)C)c(O)c(C)c1CC1=NCCN1 | -3.63% (inactive) | – |
| CC1COc2c(N3CCN(C)CC3)c(F)cc3c(=O)c(C(=O)O)cn1c23 (stereo not given) | 10.2% (inactive) | – |
| COc1ccc(C2CNC(=O)C2)cc1OC1CCCC1 (stereo not given) | -0.843% (inactive) | – |
| CN1CCN(CCCN2c3ccccc3Sc3ccc(Cl)cc32)CC1 | -9.46% (inactive) | – |
| CC[C@@]1(O)C(=O)OCc2c1cc1n(c2=O)Cc2cc3c(CN(C)C)c(O)ccc3nc2-1 | – | 3.55 µM (active) |
| CC(C)NCC(O)c1ccc(O)c(O)c1 (stereo not given) | -7.83% (inactive) | – |
| CC(C)C(=O)Nc1ccc([N+](=O)[O-])c(C(F)(F)F)c1 | -19.7% (inactive) | – |
